Experimental findings from PubChem BioAssay AID504834 (National Center for Advancing Translational Sciences (NCATS), 2011) are described below.

SMILES strings stand for the structures. The campaign covered roughly 320,000 compounds. About 22,000 (6.9%) were called active. Another 27% or so got no clear call; they are omitted. Calls follow the shape of the dose curve; as a rule, active = well fitted inhibition curve with a large enough effect; inconclusive = small, poorly fitted or top-dose-only effect, or another doubt; inactive = no such curve, though single readings can be large or run the other way. What follows is part of a selection rich in actives, with near analogues and random picks from the rest. Entries that show only a call come without a potency.
Potency is read from the fitted curve at half-maximal effect.

A short description of the assay: Primary qHTS for delayed death inhibitors of the malarial parasite plastid, 96 hour incubation. Particulars: P. falciparum luciferase reporter growth; series mostly up to 28.7 µM. Put shortly:
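Two-generation exposure (96 h) targets delayed-death phenotype. Reporter parasites carrying integrated firefly luciferase, in red cells at 2% hematocrit and 0.05% parasitemia final, kept at 37 C, 5% CO2; luminescence loss indicates inhibition.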
(In general: qHTS replaces the single test concentration by a dilution series.)
`CCn1cc(C(=O)OCC(=O)Nc2cccc(C)c2)c(=O)c2ccc(C)nc21`: the Potency result is “inactive”.

For the molecule `OC(COc1cccc(OCC(O)CN2CCCC2)c1)CN1CCCC1` (stereo not given), the Potency result is “inactive”.

Turning to `COc1cc(C2C(C(=O)Nc3ccccc3OC)=C(C)Nc3ncnn32)ccc1O` (stereo not given), the Potency result is “inactive”.

As to `CCOC(=O)c1ccccc1NS(=O)(=O)c1c(C)nc2sccn2c1=O`, the Potency was 14.7 µM (active).

Turning to `NNC(=O)c1cccc(COCC(F)(F)C(F)F)c1`, the Potency result is “inactive”.

Regarding `O=C(CCc1nnc2ccc(NCCCN3CCCC3=O)nn12)NCc1ccccc1Cl`, the Potency entry was “inactive”.

With `COc1c(C)c2c(c(O)c1C/C=C(\C)CCC(=O)O)C(=O)OC2`, the Potency is 1.61 µM (active).

`C/C(=N\Nc1nc(Nc2ccccc2)nc(N2CCOCC2)n1)c1cccs1`: the Potency result was “inactive”.

Consider `CCC(C)Sc1nc2c(cnn2-c2ccc(F)cc2)c(=O)[nH]1` (stereo not given), for which the Potency result was “inactive”.

Turning to `CCCCCC1CC(COc2ccccc2)OC1=O` (stereo not given), the Potency entry was “inactive”.

Turning to `CNCC(O)CN1CCN(c2ccccc2OC)CC1` (stereo not given), the Potency entry was “inactive”.

Turning to `CN(C)S(=O)(=O)c1ccc(C(=O)NCC(C)(C)N2CCOCC2)cc1`, the Potency entry is “inactive”.

Take `COc1ccc(COC(=O)NC(C(=O)O)c2ccccc2)cc1` (stereo not given): the Potency result was “inactive”.

For `Cc1cccc(-c2ncc(CN3CCC(CO)(CCCc4ccccc4)CC3)cn2)c1`, the Potency was 9.28 µM (active).

For the molecule `CC(C)[C@H](NC(=O)N1CCn2c1nc1ccccc12)C(=O)NCc1ccc2c(c1)OCO2`, the Potency result was “inactive”.

For the molecule `COc1ccc(NS(=O)(=O)c2ccc(Oc3c(C#N)cccc3C#N)cc2)cc1`, the Potency result is “inactive”.

With `Cc1ccc(C(=O)NCC(=O)OCC(=O)Nc2cccc(S(=O)(=O)N3CCCC3)c2)cc1C`, the Potency result is “inactive”.

For `O=C(O)c1ccccc1-c1ccccc1C(=O)NCCc1ccccc1`, the Potency entry was “inactive”.

Consider `COc1ccc(CNC(=O)CCCn2nc(C)c([N+](=O)[O-])c2C)cc1`, for which the Potency result was “inactive”.

With `COc1cccc(CCNC(=O)c2cccc(NC(=O)C3=C(C)OCCS3)c2)c1`, the Potency was 11.7 µM (active).

For the molecule `O=c1[nH]c(=O)n(Cc2ccco2)c2c1C(C(F)(F)F)(C(F)(F)F)N=C(c1ccco1)N2`, the Potency entry was “inactive”.

In the case of `CCOc1ccc(N(C)S(=O)(=O)c2cnc[nH]2)cc1`, the Potency result is “inactive”.

For `CCCCCN(C(=O)CCC(=O)OCCOc1ccc(OC)cc1)c1c(N)n(CCCC)c(=O)[nH]c1=O`, the Potency result was “inactive”.

Regarding `C=CCN(C(=O)Nc1ccc2oc(C)nc2c1)c1ccccc1`, the Potency entry is “inactive”.

For `CSc1ccc(CNCCN2CCOCC2)cc1`, the Potency result was “inactive”.

Turning to `O=C(Nc1nnc(-c2ccc(F)cc2)s1)c1c(F)cccc1Cl`, the Potency entry is “inactive”.

As for `O=C(Cc1ccccc1Cl)N1CCN(c2ccccn2)CC1`, the Potency entry was “inactive”.

Take `Cc1nc2nc(SCC(=O)NCc3ccco3)nn2c(C)c1Cc1ccccc1`: the Potency is 10.4 µM (active).

For `COc1cc(N2C(=O)CC3(CCCC3)CC2=O)cc(OC)c1OC`, the Potency result is “inactive”.

Turning to `COc1ccc(-n2nc(C(=O)NCC(=O)N3CCCCCC3)c3ccccc3c2=O)cc1Cl`, the Potency is 2.33 µM (active).

For `Cc1cc(C)c2c(=O)[nH]c(SCC(=O)Nc3ccc(Br)cc3)nc2n1`, the Potency entry is “inactive”.

Turning to `CC(C)CC(CCc1ccccc1)OS(N)(=O)=O` (stereo not given), the Potency entry was “inactive”.

Take `CC(=O)C1=C(O)C(=O)N(c2ccc(Br)cc2)C1c1ccc([N+](=O)[O-])cc1` (stereo not given): the Potency result is “inactive”.

For `COc1cccc(C(=O)N/N=C(\C)c2cccc(NC(=O)c3ccc(F)cc3)c2)c1OC`, the Potency entry was “inactive”.

With `COc1cccc(Cn2cnc3c([N+](=O)[O-])c(C)c(C)cc32)c1`, the Potency result is “inactive”.

`O=C(CSc1nc2[nH]ncc2c(=O)[nH]1)Nc1ccc(F)cc1`: the Potency result is “inactive”.

As for `CCCCCCOc1ccc(OC(=O)c2cccnc2)cc1`, the Potency entry is “inactive”.

Consider `Cc1ccc(OCC(=O)NCCCNC(=O)c2cccnc2)cc1C`, for which the Potency result was “inactive”.

As for `Cc1ccc(C)c(OCCC(=O)OCC(=O)N2CCN(c3ccccc3)CC2)c1`, the Potency entry is “inactive”.

As for `CC(C)(C)C1C/C(=C/c2ccco2)C(=O)/C(=C/c2ccco2)C1` (stereo not given), the Potency is 13.1 µM (active).

For the molecule `CC(=O)c1ccc(S(=O)(=O)N2CCN(C(=O)/C=C/c3ccc4ccccc4n3)CC2)cc1`, the Potency is 5.22 µM (active).

For `O=C(Nc1ccccc1N1CCOCC1)c1csc2c1CCCC2`, the Potency was 10.4 µM (active).

Regarding `C=CCOc1ccccc1NC(=O)CN1C(=O)CNC1=O`, the Potency result is “inactive”.

As for `CCCc1nnc(SCC(=O)Nc2ccc(C(=O)OCC)cc2)o1`, the Potency was 0.147 µM (active).

Turning to `Cc1cc(-c2csc(N)n2)c(C)n1Cc1ccccc1`, the Potency result was “inactive”.

For the molecule `Cc1ccc(OCc2nc3ccccc3n2C)cc1`, the Potency entry was “inactive”.

Consider `COc1ccccc1N1CCN(CC(=O)Nc2ccnn2C2CCCC2)CC1`, for which the Potency result is “inactive”.

On to `COc1ccc(NS(=O)(=O)c2ccc(NC(C)=O)cc2)cc1OC`, for which the Potency entry was “inactive”.

As to `O=C(NCC(=O)N1CCCC(C(F)(F)F)C1)c1ccccc1F` (stereo not given), the Potency result is “inactive”.

On to `COc1ccc(CCNC(=O)C2CCCN2C(=O)Nc2ccccc2)cc1OC` (stereo not given), for which the Potency entry was “inactive”.

On to `O=C1c2cccc3cccc(c23)C(=O)N1CCCCCc1n[nH]c(=S)o1`, for which the Potency result is “inactive”.

Consider `COc1ccc(C2=NS(=O)(=O)N(C)C(C(=O)NC(C)c3ccccc3)=C2)cc1` (stereo not given), for which the Potency result was “inactive”.

For the molecule `CCN(CC(=O)NCc1cccs1)C(=O)/C=C/c1ccc(C)cc1`, the Potency result was “inactive”.

In the case of `COc1ccc(/C=C(/NC(=O)c2ccco2)C(=O)Nc2ccc(C(C)=O)cc2)cc1`, the Potency result was “inactive”.

For the molecule `O=C(c1ccc2nc(N3CCOCC3)sc2c1)N1CCN(c2ccc(Cl)cc2)CC1`, the Potency result was “inactive”.

Consider `CC(=O)c1c(C)[nH]c(C(=O)CN2C(=O)NC(C)(C)C2=O)c1C`, for which the Potency result is “inactive”.

Take `Cc1cccc(C)c1NC(=O)CCCSc1nnc(-c2ccco2)n1-c1ccccc1`: the Potency entry is “inactive”.

As to `O=C(NCc1ccccc1)[C@@H]1CSC2c3ccccc3C(=O)N21` (stereo not given in full), the Potency entry was “inactive”.

For `CCOC(=O)c1cn(Cc2cccc(C)c2)nn1`, the Potency result was “inactive”.

`NC(=O)NC(CC(=O)NNC(=O)c1ccccn1)c1ccc(Cl)cc1` (stereo not given): the Potency result was “inactive”.

In the case of `O=S(=O)(Nc1cccc(-n2cnnn2)c1)c1cnc(Cl)c(Cl)c1`, the Potency result was “inactive”.

Regarding `COc1ccccc1-c1nn(Cc2ccccc2)cc1C(=O)N1CCN(c2ncccn2)CC1`, the Potency is 13.1 µM (active).

Turning to `CCOC(=O)N1CCN(C(=O)Cc2ccc(-n3c(=S)[nH]c4ccccc4c3=O)cc2)CC1`, the Potency was 13.1 µM (active).

Consider `CCC(C)C(N=C1NS(=O)(=O)c2ccccc21)C(=O)N1CCC(C)CC1` (stereo not given), for which the Potency entry was “inactive”.

As to `CCc1cc(-c2nnc(SCC(=O)NC3CC3)n2C)cs1`, the Potency entry was “inactive”.

In the case of `CCS(=O)(=O)N1CCN(C(=O)c2cccs2)CC1`, the Potency was 4.65 µM (active).

On to `Cc1ccc(NC(=O)CN(C)C(=O)c2ccc(Br)o2)cc1`, for which the Potency result was “inactive”.

On to `CN(NC(=O)c1ccccc1F)c1nc(C(F)(F)F)nc2ccccc12`, for which the Potency is 11.7 µM (active).

With `CCOC(=O)C(=O)C1C(=O)Nc2ccccc21` (stereo not given), the Potency entry is “inactive”.

As to `COc1ccc(C2=NN(C(=O)CCC(=O)O)C(c3cccs3)C2)cc1OC` (stereo not given), the Potency entry is “inactive”.

Turning to `CC(C)N(Cc1nnc(-c2ccccc2Br)o1)C(=O)c1cc(Cl)nc2ccccc12`, the Potency was 14.7 µM (active).

Take `CC1(C)c2[nH]c3ccccc3c2C[C@H]2C(=O)N(N)CC(=O)N21`: the Potency entry was “inactive”.

In the case of `CCOC(=O)CC(=O)CSc1nc(-c2ccccc2)cc(-c2ccc(Cl)cc2)c1C#N`, the Potency was 7.38 µM (active).

As to `COc1ccccc1N(CC(=O)NC1CCCC1)C(=O)C1(C)CC(=O)N=C2C=CC(C)=CN21` (stereo not given), the Potency entry is “inactive”.

For `CC(=O)OC(C(=O)NCCc1ccccc1)c1cccnc1` (stereo not given), the Potency result was “inactive”.

Turning to `CCN(CC)CCCNC(=O)c1c(O)c2cc(F)cc3c2n(c1=O)C(C)CC3` (stereo not given), the Potency result is “inactive”.

Consider `COc1ccc(S(=O)(=O)N2CCOCC2)cc1C(=O)Nc1nc2ccccc2s1`, for which the Potency entry is “inactive”.

Regarding `O=C(NN1C(=O)C2CCCCC2C1=O)c1ccco1` (stereo not given), the Potency entry was “inactive”.

With `CCOCCCN(C(=O)Cn1nnc(-c2ccc(OC)c(OC)c2)n1)C(CC)C(=O)NC1CCCC1` (stereo not given), the Potency entry was “inactive”.

For `c1ccc(NCc2cccc3ccccc23)nc1`, the Potency result is “inactive”.

Consider `Cc1ccc(NC(=O)COC(=O)C2C3CC4OC(=O)C2C4C3)cc1Cl` (stereo not given), for which the Potency result was “inactive”.

`O=C(NCCN1CCN(C(=O)c2cccc([N+](=O)[O-])c2)CC1)C(=O)NCc1ccc(Cl)cc1`: the Potency entry is “inactive”.

`CCOc1ccc(OCC)c(NC(=O)C2CCN(S(=O)(=O)c3c(C)noc3C)CC2)c1`: the Potency result is “inactive”.

`S=C1Nc2cc(Cl)ccc2Sc2ccccc21`: the Potency result was “inactive”.

As for `Cc1ccc(C(=O)CCC(=O)N(C)CC(=O)Nc2c(Cl)cccc2Cl)cc1`, the Potency result was “inactive”.

Consider `CNS(=O)(=O)c1ccc(NC(=O)Nc2ccc3c(c2)OCO3)cc1`, for which the Potency entry was “inactive”.

As to `CSCC[C@H](NC(=O)N1CCn2c1nc1ccccc12)C(=O)NC1CCCCC1`, the Potency entry is “inactive”.

In the case of `CCCNC(=O)OC[C@H]1O[C@H](CCO/N=C/[C@@H](NS(=O)(=O)c2ccc(C)cc2)[C@H](C)/C=C/CC(=O)OC)C=C[C@@H]1Oc1ccc(OC)cc1`, the Potency was 7.38 µM (active).

For the molecule `Cc1cccc(N2CCN(C(=O)c3cccc(S(=O)(=O)N4CCc5ccccc5C4)c3)CC2C)c1` (stereo not given), the Potency was 11.7 µM (active).

Regarding `CC1CCN(CC(=O)Nc2nccs2)CC1`, the Potency result is “inactive”.

As to `COc1cccc(C2=CC(=O)C[C@H](c3ccc(F)cc3)C2)c1OC`, the Potency result is “inactive”.

For the molecule `Cc1cc(C)c2nc(N(CCN(C)C)C(=O)/C=C/c3cccs3)sc2c1`, the Potency was 6.57 µM (active).

Consider `NS(=O)(=O)c1ccc2nc(NC(=O)CS(=O)(=O)c3ccc(F)cc3)sc2c1`, for which the Potency result is “inactive”.

As for `Cc1ccc(-n2ncc3c2CC(C)(C)CC3NC(=O)Cc2c(C)noc2C)cc1` (stereo not given), the Potency result was “inactive”.

For `Cc1ccc(C(CC(=O)O)NC(=O)c2ccc(S(=O)(=O)N3CCCC3)cc2)cc1` (stereo not given), the Potency entry was “inactive”.

Consider `COc1cccc(C(=O)OCC(=O)c2[nH]c(C)c(C(C)=O)c2C)c1`, for which the Potency result was “inactive”.

For `NC(=O)c1oc2ccccc2c1NC(=O)CS(=O)(=O)c1ccccc1`, the Potency result was “inactive”.

In the case of `O=C(CN1CCOCC1)Nc1cc(Cl)ccc1Cl`, the Potency result is “inactive”.

Consider `CCCCCn1c(SCCC(C)C)nc2c1c(=O)[nH]c(=O)n2C`, for which the Potency is 13.1 µM (active).

With `O=C(CSc1nnc(-c2ccccn2)n1-c1ccccc1)Nc1ccc2c(c1)OCO2`, the Potency result was “inactive”.
